{"source": "paper PMC11102866", "about": "“Nucleosome-bound NR5A2 structure reveals pioneer factor mechanism by DNA minor groove anchor competition”", "binders": {"B1": {"name": "127 (nucleosome)", "DNA 1": "ATCCTGGAGAATCCCGGTGCCGAGGCCGCTCAATTGGTCGTAGACAGCTCTAGCACCGCTTAAACGCACGTACGCGCTGTCCCCCGCGTTTTAACCGCCAAGGGGATTACTCCCTAGTCTCCAGGCACGTCAAGGCCATATACATCCTGTGAT", "DNA 2": "ATCACAGGATGTATATGGCCTTGACGTGCCTGGAGACTAGGGAGTAATCCCCTTGGCGGTTAAAACGCGGGGGACAGCGCGTACGTGCGTTTAAGCGGTGCTAGAGCTGTCTACGACCAATTGAGCGGCCTCGGCACCGGGATTCTCCAGGAT", "modifications": "reconstituted with mouse histones H2A, H2B, H3.3 and H4"}, "B2": {"name": "128 (nucleosome)", "DNA 1": "B1 DNA 1 with C131T, A132C, G134A, C136G, A138C, T139A", "DNA 2": "B1 DNA 2 with A15T, T16G, G18C, C20T, T22G, G23A", "modifications": "reconstituted with mouse histones H2A, H2B, H3.3 and H4"}, "B3": {"name": "129 (nucleosome)", "DNA 1": "B1 DNA 1 with C131G, A132T, A133C, G134A, G135A, C136G, C137G, A138C, T139C", "DNA 2": "B1 DNA 2 with A15G, T16G, G17C, G18C, C19T, C20T, T21G, T22A, G23C", "modifications": "reconstituted with mouse histones H2A, H2B, H3.3 and H4"}, "B4": {"name": "130 (nucleosome)", "DNA 1": "ATCCTGGAGAATCCCGGTGCCGAGGCCGCTCAATTGGTCGTAGACAGCTCTAGCACCGCTTAAACGCACGTACGCGCTGTCCCCCGCGTTTTAACCGCCAAGGGGATTACTCCCTAGTCTCCAGGCACGTGTTCAAGGCCAACATCCTGTGAT", "DNA 2": "ATCACAGGATGTTGGCCTTGAACACGTGCCTGGAGACTAGGGAGTAATCCCCTTGGCGGTTAAAACGCGGGGGACAGCGCGTACGTGCGTTTAAGCGGTGCTAGAGCTGTCTACGACCAATTGAGCGGCCTCGGCACCGGGATTCTCCAGGAT", "modifications": "reconstituted with mouse histones H2A, H2B, H3.3 and H4"}, "B5": {"name": "131 (nucleosome)", "DNA 1": "B4 DNA 1 with T133C, C134T, A135C, G137A, C139G, A141C", "DNA 2": "B4 DNA 2 with T13G, G15C, C17T, T19G, G20A, A21G", "modifications": "reconstituted with mouse histones H2A, H2B, H3.3 and H4"}, "B6": {"name": "15 (nucleosome)", "DNA 1": "ATCCTGGAGAATCCCGGTCAAGGCCACGCTCAATTGGTCGTAGACAGCTCTAGCACCGCTTAAACGCACGTACGCGCTGTCCCCCGCGTTTTAACCGCCAAGGGGATTACTCCCTAGTCTCCAGGCACGTGTCAGATATATACATCCTGTGAT", "DNA 2": "ATCACAGGATGTATATATCTGACACGTGCCTGGAGACTAGGGAGTAATCCCCTTGGCGGTTAAAACGCGGGGGACAGCGCGTACGTGCGTTTAAGCGGTGCTAGAGCTGTCTACGACCAATTGAGCGTGGCCTTGACCGGGATTCTCCAGGAT", "modifications": "reconstituted with mouse histones H2A, H2B, H3.3 and H4"}, "B7": {"name": "132 (nucleosome)", "DNA 1": "ATCCTGGAGAATCCCGGTGCCGAGGCCGCTCAATTGGTCGTAGACAGCTCTAGCACCGCTTAAACGCACGTACGCGCTGTCCCCCGCGTTTTAACCGCCAAGGGGATTACTCCCTAGTCTCCAGGCACGTGTCATCAAGGCCAATCCTGTGAT", "DNA 2": "ATCACAGGATTGGCCTTGATGACACGTGCCTGGAGACTAGGGAGTAATCCCCTTGGCGGTTAAAACGCGGGGGACAGCGCGTACGTGCGTTTAAGCGGTGCTAGAGCTGTCTACGACCAATTGAGCGGCCTCGGCACCGGGATTCTCCAGGAT", "modifications": "reconstituted with mouse histones H2A, H2B, H3.3 and H4"}, "B8": {"name": "133 (nucleosome)", "DNA 1": "B7 DNA 1 with T135G, C136T, A137C, G139A, C141G, A143C", "DNA 2": "B7 DNA 2 with T11G, G13C, C15T, T17G, G18A, A19C", "modifications": "reconstituted with mouse histones H2A, H2B, H3.3 and H4"}, "B9": {"name": "134 (nucleosome)", "DNA 1": "ATCCTGGAGAATCCCGGTGCCGAGGCCGCTCAATTGGTCGTAGACAGCTCTAGCACCGCTTAAACGCACGTACGCGCTGTCCCCCGCGTTTTAACCGCCAAGGGGATTACTCCCTAGTCTCCAGGCACGTGTCAGATCAAGGCCACCTGTGAT", "DNA 2": "ATCACAGGTGGCCTTGATCTGACACGTGCCTGGAGACTAGGGAGTAATCCCCTTGGCGGTTAAAACGCGGGGGACAGCGCGTACGTGCGTTTAAGCGGTGCTAGAGCTGTCTACGACCAATTGAGCGGCCTCGGCACCGGGATTCTCCAGGAT", "modifications": "reconstituted with mouse histones H2A, H2B, H3.3 and H4"}, "B10": {"name": "135 (nucleosome)", "DNA 1": "B9 DNA 1 with C138T, A139C, G141A, C143G, A145C, C146A", "DNA 2": "B9 DNA 2 with G8T, T9G, G11C, C13T, T15G, G16A", "modifications": "reconstituted with mouse histones H2A, H2B, H3.3 and H4"}, "B11": {"name": "137 (nucleosome)", "DNA 1": "B9 DNA 1 with C138A, A139T, A140T, G141C, G142A, C143A, C144G, A145G, T148A", "DNA 2": "B7 DNA 2 with A6T, A9C, T10C, G12T, C14A, C15A, T17A, G18T, A19C", "modifications": "reconstituted with mouse histones H2A, H2B, H3.3 and H4"}, "B12": {"name": "138 (nucleosome)", "DNA 1": "B9 DNA 1 with C138A, A139T, G141T, G142C, C143A, C144A, A145G, C146G, T148C, G149A", "DNA 2": "B7 DNA 2 with C5T, A6G, G8C, A9C, G13A, C14T, C15A, T17A, G18T, A19C", "modifications": "reconstituted with mouse histones H2A, H2B, H3.3 and H4"}, "B13": {"name": "139 (nucleosome)", "DNA 1": "B9 DNA 1 with C138A, A139T, G141T, G142T, C144A, C146G, C147G, T148C, G149C, T150A", "DNA 2": "B9 DNA 2 with A4T, C5G, A6G, G7C, G8C, G10T, C12A, C13A, T15A, G16T", "modifications": "reconstituted with mouse histones H2A, H2B, H3.3 and H4"}, "B14": {"name": "16 (nucleosome)", "DNA 1": "B6 DNA 1 with C19T, A20C, G22A, C24G, A26C, C27A", "DNA 2": "B6 DNA 2 with G127T, T128G, G130C, C132T, T134G, G135A", "modifications": "reconstituted with mouse histones H2A, H2B, H3.3 and H4"}, "B15": {"name": "17 (nucleosome)", "DNA 1": "B6 DNA 1 with C19G, A20T, A21C, G22A, G23A, C24G, C25G, A26C, G28A", "DNA 2": "B6 DNA 2 with C126T, T128G, G129C, G130C, C131T, C132T, T133G, T134A, G135C", "modifications": "reconstituted with mouse histones H2A, H2B, H3.3 and H4"}}, "note": "Numbering of substitutions follows the chain as printed. Names may count otherwise.", "data": [{"target": "NR5A2 wild type;histone octamer (Homo sapiens;, UniProt O00482;C0HKE1;Q6ZWY9;P84244;P62806 1-541;2-130;2-126;2-136;2-103, |)", "assay": "SeEN-seq (EMSA of nucleosome library followed by sequencing); 0.8 uM human NR5A2; 20 mM Tris-HCl pH 7.5, 120 mM NaCl, 1 mM MgCl2, 10 uM ZnCl2, 1 mM DTT, 100 ug/ml BSA, room temperature, 30 min; 0.1 uM nucleosome library; high values mean tight binding", "values": [{"binder": "B1", "binding signal": "4.33 log2 enrichment (bound/unbound, relative to Widom 601)"}, {"binder": "B2", "binding signal": "5.29 log2 enrichment (bound/unbound, relative to Widom 601)"}, {"binder": "B3", "binding signal": "2.87 log2 enrichment (bound/unbound, relative to Widom 601)"}, {"binder": "B4", "binding signal": "1.7 log2 enrichment (bound/unbound, relative to Widom 601)"}, {"binder": "B5", "binding signal": "3.61 log2 enrichment (bound/unbound, relative to Widom 601)"}, {"binder": "B6", "binding signal": "1.12 log2 enrichment (bound/unbound, relative to Widom 601)"}, {"binder": "B7", "binding signal": "3.78 log2 enrichment (bound/unbound, relative to Widom 601)"}, {"binder": "B8", "binding signal": "4.27 log2 enrichment (bound/unbound, relative to Widom 601)"}, {"binder": "B9", "binding signal": "5.2 log2 enrichment (bound/unbound, relative to Widom 601)"}, {"binder": "B10", "binding signal": "7.68 log2 enrichment (bound/unbound, relative to Widom 601)"}, {"binder": "B11", "binding signal": "6.9 log2 enrichment (bound/unbound, relative to Widom 601)"}, {"binder": "B12", "binding signal": "7.13 log2 enrichment (bound/unbound, relative to Widom 601)"}, {"binder": "B13", "binding signal": "8.13 log2 enrichment (bound/unbound, relative to Widom 601)"}, {"binder": "B14", "binding signal": "1.52 log2 enrichment (bound/unbound, relative to Widom 601)"}, {"binder": "B15", "binding signal": "1.96 log2 enrichment (bound/unbound, relative to Widom 601)"}]}, {"target": "mouse Nr5a2 wild type;histone octamer (Mus musculus;, UniProt P45448;C0HKE1;Q6ZWY9;P84244;P62806 1-560;2-130;2-126;2-136;2-103, |)", "assay": "SeEN-seq (EMSA of nucleosome library followed by sequencing); 1.2 uM mouse Nr5a2; 20 mM Tris-HCl pH 7.5, 120 mM NaCl, 1 mM MgCl2, 10 uM ZnCl2, 1 mM DTT, 100 ug/ml BSA, room temperature, 30 min; 0.1 uM nucleosome library; high values mean tight binding", "values": [{"binder": "B1", "binding signal": "3.32 log2 enrichment (bound/unbound, relative to Widom 601)"}, {"binder": "B2", "binding signal": "4.1 log2 enrichment (bound/unbound, relative to Widom 601)"}, {"binder": "B3", "binding signal": "2.23 log2 enrichment (bound/unbound, relative to Widom 601)"}, {"binder": "B4", "binding signal": "1.35 log2 enrichment (bound/unbound, relative to Widom 601)"}, {"binder": "B5", "binding signal": "3.22 log2 enrichment (bound/unbound, relative to Widom 601)"}, {"binder": "B6", "binding signal": "1.33 log2 enrichment (bound/unbound, relative to Widom 601)"}, {"binder": "B7", "binding signal": "3.09 log2 enrichment (bound/unbound, relative to Widom 601)"}, {"binder": "B8", "binding signal": "3.65 log2 enrichment (bound/unbound, relative to Widom 601)"}, {"binder": "B9", "binding signal": "3.67 log2 enrichment (bound/unbound, relative to Widom 601)"}, {"binder": "B10", "binding signal": "5.73 log2 enrichment (bound/unbound, relative to Widom 601)"}, {"binder": "B11", "binding signal": "5.78 log2 enrichment (bound/unbound, relative to Widom 601)"}, {"binder": "B12", "binding signal": "5.66 log2 enrichment (bound/unbound, relative to Widom 601)"}, {"binder": "B13", "binding signal": "5.56 log2 enrichment (bound/unbound, relative to Widom 601)"}, {"binder": "B14", "binding signal": "1.81 log2 enrichment (bound/unbound, relative to Widom 601)"}, {"binder": "B15", "binding signal": "1.98 log2 enrichment (bound/unbound, relative to Widom 601)"}]}]}
